DT40 TDP1 CPT: qHTS for Inhibitors of human tyrosyl-DNA phosphodiesterase 1 (TDP1): qHTS in cells in presence of CPT; Potency, µM (top dose mostly 46.2 µM), for inactives: at the top dose activity change, negative = growth inhibition, actives largely listed as inhibitors; hit rate 12% among 420,000; chicken DT40 Tdp1-/-;hTDP1 cells + 20 nM CPT, ATP luminescence, 48 h; note: potency is the fitted concentration of half-maximal effect; nearly all actives have a fitted effect of over 55% in size
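Chicken DT40 Tdp1-/- cells complemented with human TDP1, 400 cells/well, exposed to compounds plus 20 nM camptothecin for at least 48 h at 37 C; viability read as ATP content by CellTiter-Glo luminescence.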
HT1080 IDH1KD tx: qHTS for induction of synthetic lethality in tumor cells producing 2HG: qHTS for the HT-1080-IDH1KD cell line. HT-1080 IDH1 knockdown viability, ATP luminescence, 48 h. AID 686971, 2013. hit rate 2% among 360,000. Potency, µM (doses to about 46.1 µM), without a hit: at the highest dose activity, negative = toxicity, hits mostly cytotoxic;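 note: potency is the fitted concentration of half-maximal effect; 0% = DMSO wells and -100% = cell-free medium wells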
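In this qHTS, HT-1080 cells depleted of IDH1 are exposed for 48 h at 37 °C to compound titrations. Toxicity is scored from CellTiter-Glo luminescence, with DMSO as full viability and medium alone as none.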
IL-1B inflam inh: qHTS for Inhibitors of Inflammasome Signaling: IL-1-beta AlphaLISA Primary Screen | hit rate 4.7% among 360,000 | THP-1 LPS/ATP IL-1B secretion, AlphaLISA, 16 h; stronger effect = lower value | AID 743279, 2014 | activity change, % at 57.5 µM; in the data active = activity change below about -50%; inconclusive = mostly about -30% to -49%
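Secreted IL-1B measured by AlphaLISA bead assay after 16 h compound exposure of THP-1 cells; compounds (final up to 57.5 uM) added 1 h before LPS (250 ng/mL) and ATP (1.25 mM) stimulation; lower signal means less secretion.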
HT1080NT lethal: qHTS for induction of synthetic lethality in tumor cells producing 2HG: qHTS for the HT-1080-NT fibrosarcoma cell line. AID 686970, 2013. HT-1080-NT fibrosarcoma viability, CellTiter-Glo ATP luminescence, 48 h. Potency, µM (series often up to 46.1 µM), inactives show at the top dose activity, negative = less viability, usual class: cytotoxic. hit rate 1.6% among 360,000;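 note: NT is the 2HG producing partner of a matched IDH1 knockdown line; potency is the fitted concentration of half-maximal effect; 0% = DMSO-treated cells and -100% = media-only wells without cells; nearly all actives have a fitted effect of over 55% in size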
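Viability by CellTiter-Glo luminescence after 48 h compound exposure at 37C of HT-1080-NT cells (750/well, RPMI, 5% FBS). % activity scaled between DMSO wells and medium-only wells, then curve-fitted and categorized by curve class.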
DT40 TDP1 no CPT: qHTS for Inhibitors of human tyrosyl-DNA phosphodiesterase 1 (TDP1): qHTS in cells in absence of CPT; Potency, µM (doses to about 46.2 µM), for the others: at the top dose activity change, negative = growth inhibition, most hits filed as inhibitors; hit rate 15% among 420,000; DT40 Tdp1-/- hTDP1 cells, no CPT, ATP luminescence, 48 h; note: potency is the fitted concentration of half-maximal effect; nearly all actives have a fitted effect of over 55% in size
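DT40 Tdp1-/-;hTDP1 cells, no CPT (DMSO vehicle only), 400 cells/well; compounds pin-transferred; ≥48 hr, 37 °C; CellTiter-Glo 30 min RT dark, luminescence read.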
* = called active by the depositor; ? = inconclusive; · = no result shown; [ ] = another dose, or the depositor's remark. An excerpt weighted towards active compounds, which were near 19% of everything screened. Unless noted, calls come from the whole dose curve; as a rule, active = well fitted curve in the direction sought with a large enough effect; inconclusive = small, poorly fitted or top-dose-only effect, or another doubt; inactive = no such curve, though single readings can be large; an effect the other way counts as inactive or inconclusive. Unless noted, % is set by controls: 0 for no effect and ±100 for the full control effect.

SMILES	DT40 TDP1 CPT	HT1080 IDH1KD tx	IL-1B inflam inh	HT1080NT lethal	DT40 TDP1 no CPT
CCN(CC)S(=O)(=O)c1ccc(NC(=O)c2ccc(Cl)nc2)cc1	?	-15%	14	-7%	23µM*
COc1ccc(C(=O)N[C@H]2CCCCNC2=O)cc1OC1CCN(C(C)C)CC1	-12%	18%	-7	11%	19%
C=CCC[C@H](Cc1ccc(F)cc1)C(=O)OC[C@H](Cc1c[nH]c2ccccc12)NC(=O)[C@@H](CC=C)CC(=O)N[C@@H](CO)Cc1ccccc1	5.8µM*	?	69	?	16µM*
COc1ccc(S(=O)(=O)N2CCc3ccccc32)cc1C(=O)Nc1ccc(C(N)=O)cc1	23µM*	?	0	?	?
CCOC(=O)N1CCN(C(=O)c2ccccc2N(Cc2ccccc2)S(=O)(=O)c2ccccc2)CC1	21µM*	-20%	8	-21%	21µM*
O=C(CN(Cc1ccc(Cl)cc1)C(=O)c1csnn1)NCc1ccc(F)cc1	-16%	-9%	16	-17%	?
CC(C)CS(=O)(=O)c1oc(-c2ccc(F)cc2)nc1S(=O)(=O)c1ccccc1	0.41µM*	·	·	·	0.46µM*
CCOc1cccc(C=Nc2cc(C)cc(C)c2O)c1O	15µM*	-4%	0	-9%	?
O=S(=O)(c1ccc(SCc2cccc(Cl)c2)nc1)N1CCCC1	-22%	4%	7	0%	-19%
COc1ccc(C2=NOC(Cn3nc(C(=O)NCC4CC4)cc3-c3ccccc3)C2)cc1 (configuration not stated)	21µM*	-2%	5	-2%	?
NC(=O)c1cc(C(=O)c2ccccc2Cl)c[nH]1	-3%	9%	-6	0%	-16%
COc1ccc(C(=O)N2CC3(CC(c4cccc(NC(=O)COc5ccc(Cl)cc5)c4)=NO3)C[C@@H]2C(N)=O)cc1 (some centres not stated)	21µM*	-1%	-57*	7%	?
N#CCSc1nnc(C2CCCCC2)n1Cc1ccccc1	10µM*	4%	-7	8%	-22%
CCOc1ccc(NC(=O)Cn2c(=O)n(Cc3nc(-c4ccccc4)no3)c(=O)c3ccccc32)cc1	-19%	·	·	·	?
CC[C@@H](C)[C@H](NC(=O)OC(C)(C)C)c1nnc(S(=O)(=O)Cc2cc(C)ccc2C)o1	1.3µM*	10µM*	0	16µM*	2.3µM*
CCS(=O)(=O)N1CCC(C(=O)c2ccc(Cl)cc2)CC1	21µM*	?	-8	-7%	?
C1CCC(n2nnnc2CN2CCCC2)CC1	?	0%	1	-2%	-1%
CCOC(=O)C1(C)CCCN(C(=O)c2snnc2C)C1 (configuration not stated)	-17%	4%	8	20%	-2%
Cc1ccc(-c2nc(S(=O)(=O)c3ccc(C)cc3)c(N3CCCCC3)o2)cc1	6.5µM*	·	·	·	7.3µM*
CCc1ccc(-c2nc(C(N)=O)c3[nH]c(=O)n(-c4ccccc4OC)c3n2)cc1	2.3µM*	?	48	?	2.6µM*
CN(C)CC(C)(C)CNC(C(=O)Nc1ccc(Cl)cc1C(F)(F)F)c1ccccc1 (configuration not stated)	-16%	?	?	?	-12%
O=S(=O)(c1ccccc1)c1nc(-c2ccccc2)oc1N1CCOCC1	?	2%	26	-1%	-4%
COc1ccc(NC(=S)Nc2cccc(S(=O)(=O)N3CCCCC3)c2)cc1	?	6%	3	6%	?
CN1C2CCC1CC(NS(=O)(=O)c1cccc(C(F)(F)F)c1)C2 (configuration not stated)	-8%	-1%	-76*	-2%	6%

Screening data deposited in PubChem BioAssay by National Center for Advancing Translational Sciences (NCATS).
